{
  "source": "paper doi:10.1101/2024.03.05.583629",
  "data": [
    {"target": "pT7_6His-AlfaTag-ZIF268 (human, UniProt P18146 335-423)", "test": "PADIT-seq", "conditions": "dsDNA, one strand shown", "units": {"binding signal": "log2FC"}, "values": [
      {"sequence": "CTCGAGGATATCAAGATCTGGCCTCGGCGCGTGGTGTGGAACCTCTAGCTAGCCGACTCACTATAGGGATAATCGCCCTGAGCAAAGACC", "binding signal": "0.166 ± 0.105"},
      {"sequence": "CTCGAGGATATCAAGATCTGGCCTCGGCATACCACGCGGAACCTCTAGCTAGCCGACTCACTATAGGGATAATCGCCCTGAGCAAAGACC", "binding signal": "0.123 ± 0.0818"},
      {"sequence": "CTCGAGGATATCAAGATCTGGCCTCGGCACATGGGCGGGAACCTCTAGCTAGCCGACTCACTATAGGGATAATCGCCCTGAGCAAAGACC", "binding signal": "0.18 ± 0.0881"},
      {"sequence": "CTCGAGGATATCAAGATCTGGCCTCGGCGCGTAGGCGGGAACCTCTAGCTAGCCGACTCACTATAGGGATAATCGCCCTGAGCAAAGACC", "binding signal": "3.65 ± 0.0875"},
      {"sequence": "CTCGAGGATATCAAGATCTGGCCTCGGCGCGGTGGCGGGAACCTCTAGCTAGCCGACTCACTATAGGGATAATCGCCCTGAGCAAAGACC", "binding signal": "0.175 ± 0.118"},
      {"sequence": "CTCGAGGATATCAAGATCTGGCCTCGGCGACTGGGCGGGAACCTCTAGCTAGCCGACTCACTATAGGGATAATCGCCCTGAGCAAAGACC", "binding signal": "0.0505 ± 0.0931"},
      {"sequence": "CTCGAGGATATCAAGATCTGGCCTCGGCGCGTGGCAAGGAACCTCTAGCTAGCCGACTCACTATAGGGATAATCGCCCTGAGCAAAGACC", "binding signal": "0.0121 ± 0.1"},
      {"sequence": "CTCGAGGATATCAAGATCTGGCCTCGGCGGTTGGGCGGGAACCTCTAGCTAGCCGACTCACTATAGGGATAATCGCCCTGAGCAAAGACC", "binding signal": "0.0831 ± 0.0849"},
      {"sequence": "CTCGAGGATATCAAGATCTGGCCTCGGCAGATGGGCGGGAACCTCTAGCTAGCCGACTCACTATAGGGATAATCGCCCTGAGCAAAGACC", "binding signal": "0.0303 ± 0.101"},
      {"sequence": "CTCGAGGATATCAAGATCTGGCCTCGGCCGCCCACACGGAACCTCTAGCTAGCCGACTCACTATAGGGATAATCGCCCTGAGCAAAGACC", "binding signal": "1.63 ± 0.0957"},
      {"sequence": "CTCGAGGATATCAAGATCTGGCCTCGGCGCGTGGTTGGGAACCTCTAGCTAGCCGACTCACTATAGGGATAATCGCCCTGAGCAAAGACC", "binding signal": "0.34 ± 0.0919"},
      {"sequence": "CTCGAGGATATCAAGATCTGGCCTCGGCAACCCACGCGGAACCTCTAGCTAGCCGACTCACTATAGGGATAATCGCCCTGAGCAAAGACC", "binding signal": "0.721 ± 0.102"},
      {"sequence": "CTCGAGGATATCAAGATCTGGCCTCGGCGCGTGGGTAGGAACCTCTAGCTAGCCGACTCACTATAGGGATAATCGCCCTGAGCAAAGACC", "binding signal": "1.97 ± 0.0958"}
    ]}
  ]
}
